Results from the supplement of paper PMC8728848.
Only a selection was taken, and the strongest signals are over-represented in it overall.

Experiments:
Experiment in all cases: glycan array binding signal (z-score within array); higher = stronger binding
Conditions in all cases: glycan notation: IUPAC condensed, linker removed
Fuc(a1-2)Gal(b1-4)GlcNAc = molecular target: Fuc(a1-2)Gal(b1-4)GlcNAc
Summary of the method: (§1)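 The binding signal is a Z-score computed within each array. Data were drawn from 3228 arrays in the Consortium for Functional Glycomics database, restricted to those with a known protein sequence. Scores were averaged over arrays of the same protein sequence at different concentrations or buffers, and over linkers, and negative values can be taken as non-binding.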

[1] = molecular target: Fuc(a1-2)Gal(b1-4)GlcNAc(b1-3)Gal(b1-4)GlcNAc(b1-3)Gal(b1-4)GlcNAc
Summary of the method: as §1

Fuc(a1-2)Gal6S(b1-4)Glc = molecular target: Fuc(a1-2)Gal6S(b1-4)Glc
Summary of the method: as §1

Fuc(a1-2)GlcNAc = molecular target: Fuc(a1-2)GlcNAc
Summary of the method: as §1

[2] = molecular target: Fuc(a1-2)[GalNAc(a1-3)]Gal(b1-4)GlcNAc(b1-2)Man(a1-3)[Fuc(a1-2)[GalNAc(a1-3)]Gal(b1-4)GlcNAc(b1-2)Man(a1-6)]Man(b1-4)GlcNAc(b1-4)GlcNAc
Summary of the method: as §1

[3] = molecular target: Fuc(a1-2)[GalNAc(a1-3)]Gal(b1-4)GlcNAc(b1-3)Gal(b1-4)GlcNAc
Summary of the method: as §1

[4] = molecular target: Fuc(a1-3)[Gal(b1-4)]GlcNAc
Summary of the method: as §1

[5] = molecular target: Fuc(a1-3)[Gal(b1-4)]GlcNAc(b1-2)Man(a1-3)[Fuc(a1-3)[Gal(b1-4)]GlcNAc(b1-2)Man(a1-6)]Man(b1-4)GlcNAc(b1-4)[Fuc(a1-6)]GlcNAc
Summary of the method: as §1

[6] = molecular target: Fuc(a1-3)[GalNAc(b1-4)]GlcNAc
Summary of the method: as §1

Gal(a1-3)Gal(b1-3)GlcNAc = molecular target: Gal(a1-3)Gal(b1-3)GlcNAc
Summary of the method: as §1

Gal(b1-3)GlcNAc = molecular target: Gal(b1-3)GlcNAc
Summary of the method: as §1

[7] = molecular target: Gal(b1-3)GlcNAc(b1-3)Gal(b1-4)GlcNAc(b1-6)[Gal(b1-3)GlcNAc(b1-3)]Gal(b1-4)Glc
Summary of the method: as §1

[8] = molecular target: Gal(b1-3)GlcNAc(b1-6)Gal(b1-4)GlcNAc
Summary of the method: as §1

[9] = molecular target: Gal(b1-3)[Fuc(a1-4)]GlcNAc(b1-3)Gal(b1-4)[Fuc(a1-3)]GlcNAc
Summary of the method: as §1

[10] = molecular target: Gal(b1-4)GlcNAc(b1-2)Man(a1-3)[Man(a1-6)]Man(b1-4)GlcNAc(b1-4)GlcNAc
Summary of the method: as §1

[11] = molecular target: Gal(b1-4)GlcNAc(b1-2)Man(a1-6)Man(b1-4)GlcNAc(b1-4)GlcNAc
Summary of the method: as §1

[12] = molecular target: Gal(b1-4)GlcNAc(b1-2)[Gal(b1-4)GlcNAc(b1-4)]Man(a1-3)[Gal(b1-4)GlcNAc(b1-2)Man(a1-6)]Man(b1-4)GlcNAc(b1-4)GlcNAc
Summary of the method: as §1

[13] = molecular target: Gal(b1-4)GlcNAc(b1-2)[Gal(b1-4)GlcNAc(b1-4)]Man(a1-3)[GlcNAc(b1-4)][Gal(b1-4)GlcNAc(b1-2)[Gal(b1-4)GlcNAc(b1-6)]Man(a1-6)]Man(b1-4)GlcNAc(b1-4)GlcNAc
Summary of the method: as §1

Gal3S(b1-3)GlcNAc = molecular target: Gal3S(b1-3)GlcNAc
Summary of the method: as §1

[14] = molecular target: GlcNAc(a1-4)Gal(b1-4)GalNAc
Summary of the method: as §1

[15] = molecular target: GlcNAc(b1-3)[GlcNAc(b1-6)]GlcNAc(b1-4)GlcNAc
Summary of the method: as §1

[16] = molecular target: Man(a1-2)Man(a1-2)Man(a1-6)[Man(a1-3)]Man
Summary of the method: as §1

[17] = molecular target: Man(a1-2)Man(a1-3)[Man(a1-2)Man(a1-6)]Man
Summary of the method: as §1

[18] = molecular target: Man(a1-2)Man(a1-3)[Man(a1-2)Man(a1-6)]Man(a1-6)[Man(a1-2)Man(a1-2)Man(a1-3)]Man
Summary of the method: as §1

[19] = molecular target: Man(a1-2)Man(a1-6)[Man(a1-3)]Man(a1-6)[Man(a1-2)Man(a1-2)Man(a1-3)]Man
Summary of the method: as §1

[20] = molecular target: Man(a1-2)Man(a1-6)[Man(a1-3)]Man(a1-6)[Man(a1-2)Man(a1-2)Man(a1-3)]Man(b1-4)GlcNAc(b1-4)GlcNAc
Summary of the method: as §1

Man(a1-3)[Man(a1-6)]Man = molecular target: Man(a1-3)[Man(a1-6)]Man
Summary of the method: as §1

[21] = molecular target: Man(a1-3)[Man(a1-6)]Man(a1-6)[Man(a1-2)Man(a1-3)]Man(b1-4)GlcNAc(b1-4)GlcNAc
Summary of the method: as §1

[22] = molecular target: Man(a1-3)[Man(a1-6)]Man(a1-6)[Man(a1-3)]Man(b1-4)GlcNAc(b1-4)GlcNAc
Summary of the method: as §1

[23] = molecular target: Man(a1-3)[Man(a1-6)]Man(b1-4)GlcNAc(b1-4)GlcNAc
Summary of the method: as §1

[24] = molecular target: Neu5Ac(a2-3)Gal(b1-3)GlcNAc(b1-3)Gal(b1-4)GlcNAc
Summary of the method: as §1

[25] = molecular target: Neu5Ac(a2-3)Gal(b1-3)[Neu5Ac(a2-6)]GalNAc
Summary of the method: as §1

[26] = molecular target: Neu5Ac(a2-3)Gal(b1-4)GlcNAc(b1-3)Gal
Summary of the method: as §1

[27] = molecular target: Neu5Ac(a2-3)[GalNAc(b1-4)]Gal(b1-4)Glc
Summary of the method: as §1

[28] = molecular target: Neu5Ac(a2-8)Neu5Ac(a2-8)Neu5Ac(a2-3)Gal(b1-4)Glc
Summary of the method: as §1

Neu5Gc(a2-6)GalNAc = molecular target: Neu5Gc(a2-6)GalNAc
Summary of the method: as §1

B1: BC2L-A (Burkholderia cenocepacia), Q1BKJ8_BURCA (protein)
chain: ADSQTSSNRAGEFSIPPNTDFRAIFFANAAEQQHIKLFIGDSQEPAAYHKLTTRDGPREATLNSGNGKIRFEVSVNGKPSATDARLAPINGKKSDGSPFTVNFGIVVSEDGHDSDYNDGIVVLQWPIG
Fuc(a1-2)Gal(b1-4)GlcNAc
  glycan array binding signal (z-score): 0.167
[1]
  glycan array binding signal (z-score): 0.018
Fuc(a1-2)Gal6S(b1-4)Glc
  glycan array binding signal (z-score): -0.176
Fuc(a1-2)GlcNAc
  glycan array binding signal (z-score): -0.178
[2]
  glycan array binding signal (z-score): -0.165
[3]
  glycan array binding signal (z-score): -0.296
[4]
  glycan array binding signal (z-score): -0.285
[5]
  glycan array binding signal (z-score): -0.217
[6]
  glycan array binding signal (z-score): -0.263
Gal(a1-3)Gal(b1-3)GlcNAc
  glycan array binding signal (z-score): -0.284
Gal(b1-3)GlcNAc
  glycan array binding signal (z-score): -0.29
[7]
  glycan array binding signal (z-score): -0.22
[8]
  glycan array binding signal (z-score): -0.219
[9]
  glycan array binding signal (z-score): -0.086
[10]
  glycan array binding signal (z-score): 2.13
[11]
  glycan array binding signal (z-score): -0.182
[12]
  glycan array binding signal (z-score): -0.144
[13]
  glycan array binding signal (z-score): -0.22
Gal3S(b1-3)GlcNAc
  glycan array binding signal (z-score): 0.002
[14]
  glycan array binding signal (z-score): -0.296
[15]
  glycan array binding signal (z-score): -0.249
[16]
  glycan array binding signal (z-score): 4.07
[17]
  glycan array binding signal (z-score): 2.25
[18]
  glycan array binding signal (z-score): 4.82
[19]
  glycan array binding signal (z-score): 4.09
[20]
  glycan array binding signal (z-score): 5.06
Man(a1-3)[Man(a1-6)]Man
  glycan array binding signal (z-score): 5.28
[21]
  glycan array binding signal (z-score): 5.49
[22]
  glycan array binding signal (z-score): 4.38
[23]
  glycan array binding signal (z-score): 4.23
[24]
  glycan array binding signal (z-score): -0.218
[25]
  glycan array binding signal (z-score): -0.083
[26]
  glycan array binding signal (z-score): -0.214
[27]
  glycan array binding signal (z-score): -0.295
[28]
  glycan array binding signal (z-score): -0.253
Neu5Gc(a2-6)GalNAc
  glycan array binding signal (z-score): -0.29
